# Experimental data from PubChem BioAssay AID651636 (Sanford-Burnham Center for Chemical Genomics, 2012).
# Several values for one entry are separate records, joined by “and”; a condition that tells them apart may be missing. Identical values can stand only once. Screen size: about 360,000 compounds; about 3,000 (0.83%) were called active. The sample holds actives, similar compounds and a random draw of the others, so the mix is not that of the screen. Cut-off read from the data, not from the text of the source: active = inhibition above about 38%; inactive = the rest.
# Biological target: G-protein coupled receptor 183 (Homo sapiens) (UniProt P32249)
# Sequence (P32249 whole entry, looked up, the tested form may be a part): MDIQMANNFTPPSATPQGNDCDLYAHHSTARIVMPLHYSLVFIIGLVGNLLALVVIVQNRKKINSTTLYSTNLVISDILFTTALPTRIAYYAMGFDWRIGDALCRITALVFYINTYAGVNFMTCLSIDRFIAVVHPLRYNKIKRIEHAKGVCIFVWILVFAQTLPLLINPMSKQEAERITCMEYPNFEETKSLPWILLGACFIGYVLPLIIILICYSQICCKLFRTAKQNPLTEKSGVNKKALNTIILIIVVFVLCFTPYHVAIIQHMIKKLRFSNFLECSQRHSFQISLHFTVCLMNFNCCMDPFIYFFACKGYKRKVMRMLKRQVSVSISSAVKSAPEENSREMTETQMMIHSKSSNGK
# Assay: blockers of oxysterol-driven EBI2 arrestin signaling – cell-based, luminescence, 7a,25-OHC stimulation, uHTS, primary screen (AID 651636);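 note: enzyme fragment complementation signal reports receptor beta-arrestin coupling in cells; 0% = agonist plus DMSO wells and 100% = wells without agonist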
# Settings: EBI2 beta-arrestin recruitment, 7a,25-OHC stimulated, at 5 µM, stronger effect = higher value
row,SMILES,inhibition
1,Cc1cccc(NC(=O)CN2CCCN(S(=O)(=O)c3ccc(Br)s3)CC2)c1,3.9% (inactive)
2,CCc1ccccc1NC(=O)c1ccc2c(c1)CCN2S(C)(=O)=O,-1.7% (inactive)
3,CCC(C(=O)OC)n1cnc2c(oc3ccccc32)c1=O (configuration not stated),3.69% (inactive)
4,COc1ccc(O)c(/C=N/N=C/c2cccc([N+](=O)[O-])c2)c1,1.28% (inactive)
5,COc1ccccc1N1CCN(C(=O)C2Cc3ccccc3CN2C(=O)c2ccco2)CC1 (configuration not stated),7.65% (inactive)
6,O=C1C=C(c2cccc(Br)c2)C[C@@H](c2ccc(F)cc2)C1,36.7% (inactive)
7,CC(Sc1ccccc1F)C(=O)Nc1cccc(S(=O)(=O)N2CCOCC2)c1 (configuration not stated),7.64% (inactive)
8,Cc1cccc(N2CCN(C(=O)c3cc4c(=O)[nH]c5ccccc5c4n3C)CC2)c1C,88.2% (active)
9,Cc1sc(NC(=O)C2C3CCC(O3)C2C(=O)O)c(C(=O)OC(C)C)c1-c1ccc(Cl)cc1 (configuration not stated),2.12% (inactive)
10,CC(C)C(=O)N1CCN(CCN=CC2=C(O)CC(c3ccco3)CC2=O)CC1 (configuration not stated),-2.69% (inactive) and -8.63% (inactive)
11,C=CCOC(=O)C1=C[C@@H](c2ccccc2)C[C@@H](OCc2ccc(CO)cc2)O1,7.13% (inactive)
12,CCC(C)(C)NC(=O)c1cc([N+](=O)[O-])ccc1N1CCCCC1,79.2% (active)
13,N#Cc1ccc(C(c2nnnn2CCc2ccccc2)N2CCCCCC2)cc1 (configuration not stated),50.2% (active)
14,COC(=O)[C@@]12C[C@@H](CC(=O)NCCCCc3ccccc3)C(=O)N(Cc3ccccc3)C1=CCC(C)(C)C2,17.4% (inactive)
15,CC(NC(=S)NC1CCCCC1)C(c1ccccc1)N1CCOCC1 (configuration not stated),-1.91% (inactive)
16,Cc1cccc(C)c1NC(=O)CN1CCN(c2ccc(F)cc2)CC1,0.0279% (inactive)
17,Cc1nc(-c2ccccc2)sc1C(=O)/C=C/c1ccccc1,55.4% (active)
18,CCOc1ccc(S(=O)(=O)NCCC(=O)NCC2CCCO2)cc1 (configuration not stated),-4.42% (inactive)
19,C/C(Cl)=C\Cn1c(Nc2cccc(C)c2)nc2c1c(=O)n(C)c(=O)n2C,22.8% (inactive)

row,SMILES,inhibition
1,CC(C)CCNC(=O)CCNS(=O)(=O)c1ccc(Cl)cc1,-4.48% (inactive)
2,COc1cccc(-c2cc(C(=O)N3CCN(c4ccccc4OC)CC3)no2)c1,56.8% (active)
3,COc1ccc(NC(=O)CSc2ncnc3[nH]ncc23)cc1,-1.87% (inactive)
4,Cc1cc(S(=O)(=O)N2CCOCC2)ccc1OCC(=O)N1CCOCC1,-8.03% (inactive)
5,O=C(O)/C=C/C(=O)NNc1ccc([N+](=O)[O-])cc1,-16.6% (inactive)
6,Cc1cccc(NC(=O)CN2CCN(CC(=O)NCC3(N4CCCCC4)CCCCC3)CC2)c1C,-3.14% (inactive)
7,OC[C@@H]1CN(C2CCCC2)C[C@H](n2cnc3c(NC4CCC4)ncnc32)O1,-9.08% (inactive)
8,CCNC(=S)N1CCN(S(=O)(=O)c2ccc(Cl)s2)CC1,-5.4% (inactive)
9,COc1ccccc1CNC(=O)C1Cc2ccccc2C(=O)O1 (configuration not stated),-4.46% (inactive)
10,COC(=O)c1ccc(NC(=O)c2cc3c(CO)cnc(C)c3oc2=Nc2cccc(C(N)=O)c2)cc1,12.4% (inactive)
11,Cc1cs/c(=N\N=C\c2ccc(O)cc2)n1Cc1ccco1,50.6% (active)
12,COc1ccc(OC)c(C(=O)c2coc3ccc(O)c(CN4CCOCC4)c23)c1,37% (active)
13,O=C(NCCNc1ccc([N+](=O)[O-])cc1)c1cccc2c(Br)cccc12,44.2% (active)
14,COc1ccc(/C=C/C(=O)c2cc(Br)ccc(=O)c2O)cc1,-0.626% (inactive)
15,CC1(Cc2ccccc2C#N)C(=O)Nc2ccc(-c3ccc4[nH]ccc4c3)cc21 (configuration not stated),47.3% (active)
16,COc1cccc(-c2cnc(OC(C)(C)C)nc2OC(C)(C)C)c1,-3.37% (inactive)
17,O=C(c1ccc(-n2cnnn2)cc1)N1CCN(C(c2ccccc2)c2ccccc2)CC1,79% (active)
18,CC(=O)NC(Cc1ccc(F)c(F)c1)C(=O)NC1CCN(C(=O)c2ccc(C)cc2)CC1 (configuration not stated),1.72% (inactive)
19,COc1ccc(OC)c(Cc2cnc3nc(N)nc(N)c3c2C)c1,-1.26% (inactive)

row,SMILES,inhibition
1,CCOc1ccc(C(=O)N(Cc2ccc(N(C)C)cc2)C2CCS(=O)(=O)C2)cc1 (configuration not stated),7.56% (inactive)
2,COc1ccc(N(C(=O)c2snc(C(N)=O)c2N)C(C(=O)NC2CCCC2)c2ccc(C)o2)c(OC)c1 (configuration not stated),34.7% (inactive)
3,O=C(c1ccc(Cl)nc1)N1CCN(S(=O)(=O)c2ccc3c(c2)OCCO3)CC1,17.6% (inactive)
4,CN(C)C(=O)c1cccc(-c2cnc3c(NC=O)cc(-c4ccc(F)cc4)cn23)c1,8.37% (inactive)
5,COC(=O)[C@]12CCCCC=C1N(Cc1ccc3c(c1)OCO3)C(=O)[C@H](CC(=O)N1CCOCC1)C2,6.39% (inactive)
6,Cc1ccc(S(=O)(=O)N2[C@@H](Cc3ccccc3)CO[C@H]2CC(=O)OCc2ccccc2)cc1,23% (inactive)
7,Cc1ccc(-c2cc(C(F)(F)F)n3ncc(C(=O)N4CCCCC4c4cccnc4)c3n2)cc1 (configuration not stated),19.8% (inactive)
8,COc1ccc(OCC(=O)N2CCN(C(=O)COc3ccccc3)CC2)cc1,50.8% (active)
9,CS(=O)(=O)N(CC(=O)N1CCN(c2ccc(F)cc2)CC1)C1CCCCC1,-6.78% (inactive)
10,O=C(C(c1ccccc1)c1ccccc1)N1CCN(CC(O)COc2ccccc2)CC1 (configuration not stated),53.5% (active)
11,CC(Sc1nncn1C)C(=O)Nc1ccccc1-c1ccccc1 (configuration not stated),-4.03% (inactive)
12,CCCCCCCCN1C(=O)[C@H](CC(=O)NCC23CC4CC(CC(C4)C2)C3)C[C@@]2(C(=O)OC)CCCCC=C12,8.12% (inactive)
13,Cc1ccc(-n2ncc3c2ncn2nc(-c4ccco4)nc32)c(C)c1,-1.3% (inactive)
14,O=C(CSCc1ccc([N+](=O)[O-])cc1)NCCSCc1ccccc1,3.17% (inactive)
15,CC1(Cc2cccc(C#N)c2)C(=O)Nc2ccc(-c3cccc(C(F)(F)F)c3)cc21 (configuration not stated),17.2% (inactive)
16,O=C1C(=O)N(c2ccccc2)c2ccccc21,4.82% (inactive)
17,N#Cc1ncc(C(F)(F)F)cc1Oc1cccnc1,-11% (inactive)
18,Cc1ccc(S(=O)(=O)NCC(=O)N(CC(=O)NC2CCCCC2)Cc2ccco2)cc1,-11.2% (inactive)
19,CCC1CO/C(=C(\C(=C(Cl)Cl)N2CCOCC2)[N+](=O)[O-])N1 (configuration not stated),-3.56% (inactive)
